# Experimental data as given in the supplement of paper PMC6411743.
# ± gives the standard deviation of the averaged measurements. Targets with the largest changes are over-represented here; the source holds about 6,200 in all.
# Compound: Nc1ncnc2c1ncn2[C@@H]1O[C@H](COP(=O)(O)OP(=O)(O)NP(=O)(O)O)[C@@H](O)[C@H]1O [adenylyl imidodiphosphate]
# Assay: NP40-soluble protein abundance relative to vehicle (solubility fold change) (ratio); higher = more soluble protein in presence of AMP-PNP
# How it was run: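 Across three independent experiments, values are fold changes against the detergent-processed vehicle for each replicate, based on vsn-normalised intensities. The samples were Jurkat crude lysate treated with eight concentrations (0.1 to 10 mM) for 10 min at room temperature and then 3 min at 37 °C. Lysate was solubilised with 0.8% NP40 and benzonase, ultracentrifuged, and the supernatant analysed by TMT-labelled LC-MS/MS.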
# Sequence of UniProt Q08945 (Q08945 whole entry): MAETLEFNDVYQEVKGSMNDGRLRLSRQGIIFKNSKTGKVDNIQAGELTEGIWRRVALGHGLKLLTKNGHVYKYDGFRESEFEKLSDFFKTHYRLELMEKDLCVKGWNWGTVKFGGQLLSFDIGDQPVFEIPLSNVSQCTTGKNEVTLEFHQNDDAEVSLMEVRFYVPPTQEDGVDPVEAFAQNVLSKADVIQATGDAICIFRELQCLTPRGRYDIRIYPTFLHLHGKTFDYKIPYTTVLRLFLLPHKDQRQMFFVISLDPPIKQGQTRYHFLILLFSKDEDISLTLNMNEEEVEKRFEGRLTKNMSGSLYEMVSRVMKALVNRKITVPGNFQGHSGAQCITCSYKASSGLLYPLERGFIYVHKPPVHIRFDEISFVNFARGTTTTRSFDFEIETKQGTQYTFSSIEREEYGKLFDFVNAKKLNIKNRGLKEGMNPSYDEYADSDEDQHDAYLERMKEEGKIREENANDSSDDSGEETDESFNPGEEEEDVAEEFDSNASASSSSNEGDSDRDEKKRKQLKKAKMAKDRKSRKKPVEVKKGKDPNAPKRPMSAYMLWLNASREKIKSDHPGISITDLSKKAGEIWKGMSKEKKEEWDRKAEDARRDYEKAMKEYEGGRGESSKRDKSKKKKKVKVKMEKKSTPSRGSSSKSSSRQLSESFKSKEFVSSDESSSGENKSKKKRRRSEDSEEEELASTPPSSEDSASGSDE
# Sequence of UniProt O95453 (O95453 whole entry): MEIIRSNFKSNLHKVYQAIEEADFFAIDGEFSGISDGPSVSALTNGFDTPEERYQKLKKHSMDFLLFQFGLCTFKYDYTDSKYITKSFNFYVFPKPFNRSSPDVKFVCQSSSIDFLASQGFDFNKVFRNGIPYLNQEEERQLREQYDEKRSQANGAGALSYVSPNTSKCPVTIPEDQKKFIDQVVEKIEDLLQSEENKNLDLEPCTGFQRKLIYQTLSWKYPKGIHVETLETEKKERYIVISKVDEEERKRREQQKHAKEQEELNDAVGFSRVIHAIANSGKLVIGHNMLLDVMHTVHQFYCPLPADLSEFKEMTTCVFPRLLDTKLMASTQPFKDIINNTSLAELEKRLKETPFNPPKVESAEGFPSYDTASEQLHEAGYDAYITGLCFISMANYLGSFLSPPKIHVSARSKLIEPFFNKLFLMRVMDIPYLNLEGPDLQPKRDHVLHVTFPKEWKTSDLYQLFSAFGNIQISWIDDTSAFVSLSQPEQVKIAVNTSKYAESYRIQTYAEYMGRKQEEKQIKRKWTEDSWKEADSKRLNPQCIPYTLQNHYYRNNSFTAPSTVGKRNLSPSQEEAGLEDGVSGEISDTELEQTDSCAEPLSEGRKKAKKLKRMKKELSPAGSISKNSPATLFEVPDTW
# Sequence of UniProt P11388 (P11388 whole entry): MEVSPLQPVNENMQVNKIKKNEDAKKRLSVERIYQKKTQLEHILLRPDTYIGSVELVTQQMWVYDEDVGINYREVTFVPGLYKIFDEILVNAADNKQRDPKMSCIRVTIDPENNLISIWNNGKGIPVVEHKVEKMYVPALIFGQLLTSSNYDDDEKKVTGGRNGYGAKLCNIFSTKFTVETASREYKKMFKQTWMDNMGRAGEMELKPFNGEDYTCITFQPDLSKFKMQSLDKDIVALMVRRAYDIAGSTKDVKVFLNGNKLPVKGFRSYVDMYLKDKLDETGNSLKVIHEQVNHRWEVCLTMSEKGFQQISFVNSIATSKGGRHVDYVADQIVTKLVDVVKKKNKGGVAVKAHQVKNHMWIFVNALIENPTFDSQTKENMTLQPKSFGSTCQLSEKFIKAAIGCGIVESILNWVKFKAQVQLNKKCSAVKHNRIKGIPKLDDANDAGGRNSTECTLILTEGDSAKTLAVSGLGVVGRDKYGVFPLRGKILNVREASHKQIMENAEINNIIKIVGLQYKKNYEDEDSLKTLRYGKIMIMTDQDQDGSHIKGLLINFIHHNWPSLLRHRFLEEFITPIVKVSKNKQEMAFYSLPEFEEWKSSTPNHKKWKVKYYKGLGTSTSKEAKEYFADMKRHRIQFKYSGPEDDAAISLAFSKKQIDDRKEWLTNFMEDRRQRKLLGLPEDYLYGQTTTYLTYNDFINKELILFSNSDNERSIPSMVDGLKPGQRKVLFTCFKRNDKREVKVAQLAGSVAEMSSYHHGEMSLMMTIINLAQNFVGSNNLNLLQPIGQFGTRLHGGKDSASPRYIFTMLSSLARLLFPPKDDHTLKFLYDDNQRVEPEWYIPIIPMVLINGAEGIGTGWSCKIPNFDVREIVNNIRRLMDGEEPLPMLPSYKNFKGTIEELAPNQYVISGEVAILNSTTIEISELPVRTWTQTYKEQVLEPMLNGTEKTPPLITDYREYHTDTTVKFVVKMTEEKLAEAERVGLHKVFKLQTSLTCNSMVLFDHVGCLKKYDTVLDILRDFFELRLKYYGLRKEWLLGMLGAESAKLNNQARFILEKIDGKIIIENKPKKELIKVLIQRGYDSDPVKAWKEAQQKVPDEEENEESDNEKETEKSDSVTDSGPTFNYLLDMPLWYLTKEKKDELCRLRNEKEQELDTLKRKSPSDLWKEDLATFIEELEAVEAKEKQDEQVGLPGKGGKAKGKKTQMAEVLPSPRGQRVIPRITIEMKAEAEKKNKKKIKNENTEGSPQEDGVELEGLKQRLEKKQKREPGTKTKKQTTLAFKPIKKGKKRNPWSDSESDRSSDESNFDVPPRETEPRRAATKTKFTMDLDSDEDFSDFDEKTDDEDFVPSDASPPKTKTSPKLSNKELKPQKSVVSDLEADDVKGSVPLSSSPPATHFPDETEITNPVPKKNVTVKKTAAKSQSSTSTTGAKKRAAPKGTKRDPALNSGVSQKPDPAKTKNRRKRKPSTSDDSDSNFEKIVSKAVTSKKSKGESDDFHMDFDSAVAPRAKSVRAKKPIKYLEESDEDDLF
# Sequence of UniProt O75694 (O75694 whole entry): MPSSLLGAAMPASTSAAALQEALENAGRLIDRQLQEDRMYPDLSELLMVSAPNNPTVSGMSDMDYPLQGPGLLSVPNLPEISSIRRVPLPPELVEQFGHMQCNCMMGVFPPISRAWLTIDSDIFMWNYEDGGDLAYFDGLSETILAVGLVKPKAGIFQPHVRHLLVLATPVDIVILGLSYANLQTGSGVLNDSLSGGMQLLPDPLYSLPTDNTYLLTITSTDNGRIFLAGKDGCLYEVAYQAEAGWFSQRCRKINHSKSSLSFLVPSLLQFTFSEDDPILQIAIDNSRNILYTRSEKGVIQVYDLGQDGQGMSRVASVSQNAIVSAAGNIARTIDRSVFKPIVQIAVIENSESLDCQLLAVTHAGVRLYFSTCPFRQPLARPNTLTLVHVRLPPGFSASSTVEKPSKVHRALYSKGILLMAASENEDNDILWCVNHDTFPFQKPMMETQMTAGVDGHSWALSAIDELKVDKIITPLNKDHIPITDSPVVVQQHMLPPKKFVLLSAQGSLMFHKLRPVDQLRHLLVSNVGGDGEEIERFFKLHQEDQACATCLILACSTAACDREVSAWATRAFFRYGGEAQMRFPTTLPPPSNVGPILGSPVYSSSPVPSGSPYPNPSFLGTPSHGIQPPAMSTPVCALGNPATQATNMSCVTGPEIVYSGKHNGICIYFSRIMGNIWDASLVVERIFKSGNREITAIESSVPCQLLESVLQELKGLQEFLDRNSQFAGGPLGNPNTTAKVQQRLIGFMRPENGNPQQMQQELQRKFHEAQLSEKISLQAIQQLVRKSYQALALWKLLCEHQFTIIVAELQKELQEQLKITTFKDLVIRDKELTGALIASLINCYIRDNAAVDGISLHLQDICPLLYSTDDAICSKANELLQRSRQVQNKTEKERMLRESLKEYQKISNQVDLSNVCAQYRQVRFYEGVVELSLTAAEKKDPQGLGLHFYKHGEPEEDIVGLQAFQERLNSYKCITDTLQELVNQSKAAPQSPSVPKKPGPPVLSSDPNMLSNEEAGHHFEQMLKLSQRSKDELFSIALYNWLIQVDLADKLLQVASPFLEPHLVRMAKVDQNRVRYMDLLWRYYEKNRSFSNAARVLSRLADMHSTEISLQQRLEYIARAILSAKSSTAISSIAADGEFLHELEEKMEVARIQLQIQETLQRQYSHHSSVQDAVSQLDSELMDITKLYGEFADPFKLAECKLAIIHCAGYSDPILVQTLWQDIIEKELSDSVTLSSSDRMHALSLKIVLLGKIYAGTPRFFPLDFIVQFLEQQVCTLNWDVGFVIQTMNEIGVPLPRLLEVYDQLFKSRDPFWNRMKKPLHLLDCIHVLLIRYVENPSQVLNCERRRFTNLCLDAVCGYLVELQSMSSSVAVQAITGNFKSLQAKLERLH
# Sequence of UniProt P11166 (P11166 whole entry): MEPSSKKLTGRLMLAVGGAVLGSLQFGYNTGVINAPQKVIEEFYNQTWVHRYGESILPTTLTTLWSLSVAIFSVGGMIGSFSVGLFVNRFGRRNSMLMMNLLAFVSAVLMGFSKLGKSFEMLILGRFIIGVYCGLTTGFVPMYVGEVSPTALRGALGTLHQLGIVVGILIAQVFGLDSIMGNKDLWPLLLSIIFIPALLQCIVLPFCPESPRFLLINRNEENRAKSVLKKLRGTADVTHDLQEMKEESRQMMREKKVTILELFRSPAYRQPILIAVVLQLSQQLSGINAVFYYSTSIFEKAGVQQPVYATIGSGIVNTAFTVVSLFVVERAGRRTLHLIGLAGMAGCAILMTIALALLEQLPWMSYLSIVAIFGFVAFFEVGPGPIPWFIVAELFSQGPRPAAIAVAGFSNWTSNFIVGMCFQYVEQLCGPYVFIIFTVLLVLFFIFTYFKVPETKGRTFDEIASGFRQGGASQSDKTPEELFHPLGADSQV
# Sequence of UniProt P18065 (P18065 whole entry): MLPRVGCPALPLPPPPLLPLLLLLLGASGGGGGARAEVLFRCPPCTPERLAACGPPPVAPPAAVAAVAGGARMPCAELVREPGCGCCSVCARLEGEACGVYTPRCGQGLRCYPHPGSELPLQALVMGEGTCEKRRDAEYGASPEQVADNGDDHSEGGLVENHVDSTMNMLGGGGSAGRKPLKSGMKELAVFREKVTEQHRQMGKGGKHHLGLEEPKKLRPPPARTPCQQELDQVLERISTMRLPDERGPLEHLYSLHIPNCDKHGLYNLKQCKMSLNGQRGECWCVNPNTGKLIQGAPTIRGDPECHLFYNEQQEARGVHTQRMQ
Target,NP40-soluble protein abundance (concentration: 1mM),NP40-soluble protein abundance (concentration: 2mM),NP40-soluble protein abundance (concentration: 4mM),NP40-soluble protein abundance (concentration: 6mM),NP40-soluble protein abundance (concentration: 8mM),NP40-soluble protein abundance (concentration: 10mM)
UniProt Q12872|Q12872-2,1.04 ± 0.04,1.11 ± 0.061,1.12 ± 0.043,1.17 ± 0.097,1.2 ± 0.1,1.33 ± 0.1
IGHMBP2 (UniProt P38935),1.17 ± 0.014,1.16 ± 0.05,1.22 ± 0.083,1.26 ± 0.086,1.33 ± 0.06,1.42 ± 0.12
UniProt P17812,0.932 ± 0.03,0.873 ± 0.06,0.91 ± 0.033,0.96 ± 0.077,0.97 ± 0.04,0.924 ± 0.044
SSRP1 (UniProt Q08945),1.05 ± 0.053,1.07 ± 0.03,1.13 ± 0.045,1.35 ± 0.055,1.47 ± 0.058,1.73 ± 0.1
UniProt P49005|F8W8R3,0.977 ± 0.021,0.947 ± 0.059,0.973 ± 0.027,0.929 ± 0.011,0.9339 ± 0.0057,0.925 ± 0.037
UniProt P11388|P11388-2|P11388-3|P11388-4,1.66 ± 0.082,1.72 ± 0.05,1.82 ± 0.16,1.98 ± 0.14,2.04 ± 0.24,2.13 ± 0.27
ALDH4A1 (UniProt P30038),0.99 ± 0.028,1.02 ± 0.016,0.977 ± 0.033,0.975 ± 0.023,0.938 ± 0.013,0.954 ± 0.02
SFPQ (UniProt P23246),1.15 ± 0.054,1.25 ± 0.076,1.41 ± 0.12,1.68 ± 0.26,1.75 ± 0.28,2.02 ± 0.41
ACTR1B (UniProt P42025),1 ± 0.062,0.927 ± 0.12,0.983 ± 0.071,0.986 ± 0.029,0.965 ± 0.063,0.961 ± 0.091
UniProt P54619|P54619-3|P54619-2,0.993 ± 0.015,0.871 ± 0.092,0.964 ± 0.035,0.943 ± 0.025,1.01 ± 0.02,0.905 ± 0.045
UniProt Q01082|Q01082-3,1.05 ± 0.028,1.08 ± 0.035,1.05 ± 0.019,1.08 ± 0.06,1.05 ± 0.032,1.09 ± 0.056
UniProt P38159|P38159-2,1.12 ± 0.09,1.34 ± 0.094,1.34 ± 0.037,1.53 ± 0.16,1.58 ± 0.19,1.82 ± 0.16
UniProt O75822|O75822-2,0.876 ± 0.042,0.941 ± 0.07,0.858 ± 0.031,0.949 ± 0.026,0.957 ± 0.029,0.99 ± 0.015
UniProt P28331|P28331-2,0.972 ± 0.037,0.935 ± 0.081,0.954 ± 0.059,0.949 ± 0.055,0.938 ± 0.037,0.942 ± 0.086
UniProt O95104|O95104-3|O95104-2,1.1 ± 0.033,1.22 ± 0.083,1.26 ± 0.039,1.34 ± 0.14,1.39 ± 0.071,1.46 ± 0.063
IGFBP2 (UniProt P18065),1.03 ± 0.034,1.03 ± 0.058,1.01 ± 0.067,0.966 ± 0.0077,0.991 ± 0.021,0.957 ± 0.014
LCP2 (UniProt Q13094),1.02 ± 0.027,1.05 ± 0.053,0.992 ± 0.034,0.98 ± 0.0097,0.955 ± 0.042,0.947 ± 0.061
UniProt P08559|P08559-3|P08559-4|P08559-2,0.979 ± 0.13,0.94 ± 0.13,0.925 ± 0.13,0.923 ± 0.17,0.95 ± 0.12,0.965 ± 0.15

Target,NP40-soluble protein abundance (concentration: 1mM),NP40-soluble protein abundance (concentration: 2mM),NP40-soluble protein abundance (concentration: 4mM),NP40-soluble protein abundance (concentration: 6mM),NP40-soluble protein abundance (concentration: 8mM),NP40-soluble protein abundance (concentration: 10mM)
NUDT2 (UniProt P50583),0.9311 ± 0.0079,0.909 ± 0.027,1.56 ± 0.26,1.22 ± 0.17,1.49 ± 0.23,1.14 ± 0.14
FOXK1 (UniProt P85037),0.999 ± 0.044,1.06 ± 0.086,1.01 ± 0.014,0.987 ± 0.015,0.9378 ± 0.0057,1.01 ± 0.02
GCLC (UniProt P48506),0.993 ± 0.027,0.928 ± 0.043,0.976 ± 0.033,0.941 ± 0.014,0.963 ± 0.029,0.922 ± 0.02
UniProt P51608-2|P51608|A0A087WXF0,1.04 ± 0.023,1.06 ± 0.016,1.04 ± 0.046,1.07 ± 0.019,1.07 ± 0.028,1.15 ± 0.042
UniProt Q01085-2,0.997 ± 0.044,0.976 ± 0.057,0.992 ± 0.029,0.957 ± 0.037,0.9409 ± 0.0074,0.952 ± 0.032
UniProt P09651-2|P09651,1.04 ± 0.11,1.09 ± 0.075,1.09 ± 0.11,1.14 ± 0.15,1.18 ± 0.15,1.25 ± 0.18
SLC2A1 (UniProt P11166),1.015 ± 0.005,0.999 ± 0.042,1.02 ± 0.055,0.998 ± 0.029,1.01 ± 0.032,1.01 ± 0.053
UniProt P55060|P55060-3,1 ± 0.012,1.02 ± 0.11,0.987 ± 0.032,1.01 ± 0.04,0.985 ± 0.027,1.02 ± 0.04
NUP155 (UniProt O75694),0.983 ± 0.046,0.919 ± 0.062,1 ± 0.025,0.98 ± 0.039,1.01 ± 0.035,1 ± 0.023
STAMBP (UniProt O95630),1.02 ± 0.02,0.993 ± 0.012,0.995 ± 0.03,0.984 ± 0.018,0.964 ± 0.033,0.948 ± 0.06
UniProt P13807|P13807-2,0.947 ± 0.11,0.922 ± 0.065,0.895 ± 0.096,0.867 ± 0.14,0.876 ± 0.098,0.863 ± 0.16
UniProt P26038|V9GZ54,0.967 ± 0.13,1.06 ± 0.14,0.988 ± 0.13,0.916 ± 0.088,0.935 ± 0.012,0.936 ± 0.067
ECHS1 (UniProt P30084),0.9976 ± 0.0068,0.9885 ± 0.006,0.955 ± 0.029,0.994 ± 0.02,0.963 ± 0.017,0.961 ± 0.015
HNRNPH2 (UniProt P55795),0.9889 ± 0.0045,0.934 ± 0.086,0.946 ± 0.028,0.947 ± 0.023,0.9566 ± 0.0082,0.908 ± 0.019
UniProt P25398,0.934 ± 0.016,0.955 ± 0.044,0.869 ± 0.053,0.872 ± 0.033,0.81 ± 0.054,0.847 ± 0.049
UniProt P16083|Q5TD07,1.02 ± 0.02,0.982 ± 0.074,0.988 ± 0.034,0.991 ± 0.02,0.993 ± 0.04,0.982 ± 0.052
UniProt O95453|O95453-2|O95453-3,1.02 ± 0.018,0.975 ± 0.042,0.9979 ± 0.0039,0.991 ± 0.026,0.997 ± 0.016,0.968 ± 0.013
